Assay [1] in a line: antimalarial activity against Dd2 strain (AID 2302;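 active = growth inhibition above 50% at the single 2 µM test dose, taken to imply half-maximal potency below 2 µM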;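 note: 0% = DMSO untreated growth and 100% = chloroquine plus artemisinin killed control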). Conditions: P. falciparum Dd2 in RBCs, LDH growth readout, 72 h; at 2 µM; active compounds read high.
Assay [2] concerns the target L-lactate dehydrogenase (Plasmodium falciparum (isolate CDC / Honduras)) (UniProt Q27743). Description: PfLDH activity inhibition – cell lysate, 3D7 strain, counter-screen for P. falciparum growth inhibition project (AID 2304).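 Note: 0% = vehicle and 100% = reference inhibitor.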 Conditions: P. falciparum 3D7 crude extract, LDH APAD/NBT absorbance; at 2 µM; active compounds read high. (The purpose of a counterscreen is to sort out artefacts and off-target activity.)

Assay [3] in a line: inhibition of 3D7 malaria parasite growth – strain 3D7 (AID 2306).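 Note: 0% = DMSO wells and 100% = chloroquine plus artemisinin control wells.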 Conditions: P. falciparum 3D7 erythrocytic growth, LDH absorbance, 72 h; at 2 µM; active compounds read high.
Assay [4] concerns the target Calcium-dependent protein kinase 1 (Plasmodium falciparum (isolate 3D7)) (UniProt P62344). Description: PfCDPK1 kinase inhibitors, biochemical, TCAMS library (AID 1159585; cut-off not given, nearly all actives have IC50 up to about 0.98 µM;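 note: inhibitors leave more ATP so luminescence rises with inhibition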). Conditions: recombinant PfCDPK1, Kinase-Glo ATP depletion luminescence. A general note: In Kinase-Glo more light means more ATP remaining.
Assay [5] has as its target Plasmodium falciparum protein kinase 6 (PK6, PF3D7_1337100) (UniProt Q8IDW1). As to the kind of experiment: PfPK6 kinase inhibitors, biochemical, TCAMS library (AID 1159586). Conditions: recombinant PfPK6, Kinase-Glo ATP depletion luminescence.
Assay [6] concerns the target Protein kinase 7 (PK7), Plasmodium falciparum 3D7 (PF3D7_0213400) (UniProt Q7YTF7). As to the kind of experiment: inhibition of Plasmodium PK7 catalytic activity – biochemical, TCAMS antimalarial set, Kinase-Glo luminescence (AID 1159587). Conditions: recombinant PfPK7, Kinase-Glo ATP depletion luminescence.
The target in assay [7] is Calcium-dependent protein kinase 4 (Plasmodium falciparum (isolate 3D7)) (UniProt Q8IBS5). Description: PfCDPK4 kinase inhibitors, biochemical, TCAMS library (AID 1159588; cut-off not given, nearly all actives have IC50 up to about 0.91 µM). Conditions: recombinant PfCDPK4, Kinase-Glo ATP depletion luminescence.
Sequence of Calcium-dependent protein kinase 4 (Plasmodium falciparum (isolate 3D7)) (Q8IBS5 whole entry, looked up): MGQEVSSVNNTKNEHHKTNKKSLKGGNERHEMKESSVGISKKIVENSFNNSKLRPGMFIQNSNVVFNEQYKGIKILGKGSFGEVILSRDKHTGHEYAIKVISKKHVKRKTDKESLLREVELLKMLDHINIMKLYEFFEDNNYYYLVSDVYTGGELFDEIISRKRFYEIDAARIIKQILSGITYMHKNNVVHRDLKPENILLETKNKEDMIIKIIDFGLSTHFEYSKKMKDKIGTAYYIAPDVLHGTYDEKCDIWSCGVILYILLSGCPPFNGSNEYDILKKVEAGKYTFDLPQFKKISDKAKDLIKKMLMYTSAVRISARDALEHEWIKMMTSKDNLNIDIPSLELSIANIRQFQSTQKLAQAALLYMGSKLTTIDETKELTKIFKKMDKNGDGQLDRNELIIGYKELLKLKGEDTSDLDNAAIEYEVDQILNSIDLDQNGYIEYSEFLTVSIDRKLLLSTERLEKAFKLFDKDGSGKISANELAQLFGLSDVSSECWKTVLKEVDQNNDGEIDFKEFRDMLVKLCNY

A number with no mark means an inactive call. For part of these data: Measured potencies and affinities stand elsewhere. Activity calls are given as the source filed them. Unless noted, the rule behind the calls is not given here.

Sequence of Protein kinase 7 (PK7), Plasmodium falciparum 3D7 (PF3D7_0213400) (Q7YTF7 1-343): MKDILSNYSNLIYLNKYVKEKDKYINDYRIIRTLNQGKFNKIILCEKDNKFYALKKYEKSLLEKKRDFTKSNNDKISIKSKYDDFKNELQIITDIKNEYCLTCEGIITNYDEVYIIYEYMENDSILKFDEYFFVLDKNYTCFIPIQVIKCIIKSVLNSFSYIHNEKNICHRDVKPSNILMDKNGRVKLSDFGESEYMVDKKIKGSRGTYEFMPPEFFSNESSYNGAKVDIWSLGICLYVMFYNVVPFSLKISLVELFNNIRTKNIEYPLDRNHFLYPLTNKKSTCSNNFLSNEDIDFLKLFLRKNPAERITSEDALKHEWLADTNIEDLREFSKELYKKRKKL
Sequence of Plasmodium falciparum protein kinase 6 (PK6, PF3D7_1337100) (Q8IDW1 1-305): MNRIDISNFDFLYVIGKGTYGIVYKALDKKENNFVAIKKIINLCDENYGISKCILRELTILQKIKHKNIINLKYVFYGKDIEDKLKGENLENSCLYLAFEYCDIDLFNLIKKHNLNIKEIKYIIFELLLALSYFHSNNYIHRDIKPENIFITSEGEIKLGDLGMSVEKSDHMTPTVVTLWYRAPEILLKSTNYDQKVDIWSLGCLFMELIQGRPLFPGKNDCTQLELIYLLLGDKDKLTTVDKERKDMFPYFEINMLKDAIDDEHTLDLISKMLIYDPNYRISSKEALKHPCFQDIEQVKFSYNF
Sequence of L-lactate dehydrogenase (Plasmodium falciparum (isolate CDC / Honduras)) (Q27743 whole entry, looked up): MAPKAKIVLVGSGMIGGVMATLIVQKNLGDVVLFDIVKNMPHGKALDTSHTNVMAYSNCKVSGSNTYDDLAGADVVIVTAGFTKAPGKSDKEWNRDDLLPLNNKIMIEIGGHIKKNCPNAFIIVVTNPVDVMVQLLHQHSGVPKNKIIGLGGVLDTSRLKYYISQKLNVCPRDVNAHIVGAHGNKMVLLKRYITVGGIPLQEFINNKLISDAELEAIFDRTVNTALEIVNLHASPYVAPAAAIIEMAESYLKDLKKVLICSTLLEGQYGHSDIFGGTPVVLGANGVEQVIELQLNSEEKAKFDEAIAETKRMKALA
Sequence of Calcium-dependent protein kinase 1 (Plasmodium falciparum (isolate 3D7)) (P62344 whole entry, looked up): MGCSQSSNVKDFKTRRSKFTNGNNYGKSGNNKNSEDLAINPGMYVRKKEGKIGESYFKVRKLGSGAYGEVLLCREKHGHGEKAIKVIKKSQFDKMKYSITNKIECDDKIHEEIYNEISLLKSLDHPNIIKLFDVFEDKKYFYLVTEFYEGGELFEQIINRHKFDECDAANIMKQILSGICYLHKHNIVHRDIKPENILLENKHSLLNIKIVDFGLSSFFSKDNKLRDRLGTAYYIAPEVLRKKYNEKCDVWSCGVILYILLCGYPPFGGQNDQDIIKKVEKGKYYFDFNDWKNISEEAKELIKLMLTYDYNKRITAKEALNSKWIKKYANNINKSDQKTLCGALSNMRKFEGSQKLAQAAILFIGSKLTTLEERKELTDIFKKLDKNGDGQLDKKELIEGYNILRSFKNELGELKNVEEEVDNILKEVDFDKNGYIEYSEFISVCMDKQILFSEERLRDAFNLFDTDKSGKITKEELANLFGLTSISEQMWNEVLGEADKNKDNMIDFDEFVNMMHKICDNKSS

The term inhibition denotes the change of the read-out against control, counted positive when it falls. As to `CCCc1ccc(Cc2cnc3nc(N)nc(N)c3c2C)cc1`, the growth inhibition is -3% in assay [1] and 98% (active) in assay [3]. Besides, the inhibition in assay [2] was 4%. For the same compound, the outcome in assay [4], in assay [5], in assay [6] and in assay [7] was inactive.
Regarding `CC(C)C(=O)Nc1c(F)cc(F)cc1CCc1ccc(O)cc1`, the growth inhibition was 91% (active) in assay [1] and 90% (active) in assay [3]. In addition, the inhibition in assay [2] was 2%. Further, the result in assay [4], in assay [5], in assay [6] and in assay [7] was inactive.
For `CCCN(c1ccc(O)c(CN2CCCCC2)c1)c1ccc([N+](=O)[O-])cn1`, the growth inhibition in assay [1] is 96% (active); in assay [3], 99% (active). For the same compound, the inhibition in assay [2] is 4%. For the same compound, the outcome in assay [4], in assay [5], in assay [6] and in assay [7] was inactive.
With `Nc1nc(N)c(-c2ccccc2)c(=O)[nH]1`, the growth inhibition in assay [1] was -5%; in assay [3], 83% (active). Besides, the inhibition in assay [2] is 0%. Besides, the result in assay [4], in assay [5], in assay [6] and in assay [7] was inactive.
As to `Nc1nnc(-c2ccc(Cl)c(Br)c2)c(N)n1`, the growth inhibition is -3% in assay [1] and 86% (active) in assay [3]. Moreover, in assay [2], the inhibition was -3%. For the same compound, the outcome in assay [4], in assay [5], in assay [6] and in assay [7] was inactive.
In the case of `COc1cc(Cc2cnc3nc(N)nc(N)c3c2C)cc(OC)c1OC`, the values for the growth inhibition in assay [1] and in assay [3] were 98% (active) and 95% (active), respectively. Besides, the inhibition in assay [2] was 1%. Also, the result in assay [4], in assay [5], in assay [6] and in assay [7] was inactive.
Consider `CCCc1cc(Cc2cnc(N)nc2N)cc2c1OC(C)(C)C2`, for which the growth inhibition in assay [1] is 3%; in assay [3], 89% (active). The inhibition in assay [2] was -1%. The outcome in assay [4], in assay [5], in assay [6] and in assay [7] was inactive.
Regarding `CN(C)S(=O)(=O)n1ncc2c3c(N)nc(N)nc3ccc21`, the growth inhibition is 0% in assay [1] and 96% (active) in assay [3]. The inhibition in assay [2] is -4%. The result in assay [4], in assay [5], in assay [6] and in assay [7] was inactive.
As to `Cc1cc2c3c(N)nc(N)nc3ccc2n1C`, the growth inhibition in assay [1] is -2%; in assay [3], 95% (active). Also, the inhibition in assay [2] was -5%. Besides, the outcome in assay [4], in assay [5], in assay [6] and in assay [7] was inactive.
Turning to `Cc1[nH]c(C)c(-c2ccc(Oc3ccc(Cl)cc3)c(Cl)c2)c(=O)c1Br`, the growth inhibition was 96% (active) in assay [1] and 97% (active) in assay [3]. Also, the inhibition in assay [2] is -1%. The result in assay [4], in assay [5], in assay [6] and in assay [7] was inactive.
For `COc1ccc2c(=O)c(Br)c(C)[nH]c2c1`, the growth inhibition in assay [1] was 74% (active); in assay [3] it was 89% (active). Moreover, the inhibition in assay [2] was -8%. For the same compound, the result in assay [4], in assay [5], in assay [6] and in assay [7] was inactive.
On to `Nc1nc(Cc2ccc(Cl)cc2)nc(Cc2ccc(Cl)cc2)n1`, for which the growth inhibition in assay [1] is -2%; in assay [3] it was 85% (active). The inhibition in assay [2] was 2%. Also, the result in assay [4], in assay [5], in assay [6] and in assay [7] was inactive.
In the case of `CCc1nc(N)nc(N)c1-c1ccc2c(c1)CCCC2`, the growth inhibition is -5% in assay [1] and 95% (active) in assay [3]. Also, the inhibition in assay [2] was -5%. For the same compound, the result in assay [4], in assay [5], in assay [6] and in assay [7] was inactive.
Turning to `Cc1[nH]c(C)c(-c2cccc(Oc3ccc(Cl)cc3)c2)c(=O)c1Br`, the growth inhibition in assay [1] is 97% (active); in assay [3], 96% (active). For the same compound, in assay [2], the inhibition is 4%. Further, the outcome in assay [4], in assay [5], in assay [6] and in assay [7] was inactive.
`c1ccc2c(c1)cc(CNCCCN1CCN(CCCNCc3cc4ccccc4c4ccccc34)CC1)c1ccccc12`: the growth inhibition is 98% (active) in assay [1] and 101% (active) in assay [3]. Also, the inhibition in assay [2] is 2%. Moreover, the result in assay [4], in assay [5], in assay [6] and in assay [7] was inactive.
`CCC1=C(C[C@H]2NCCc3cc(OC)c(OC)cc32)C[C@H]2c3cc(OC)c(OC)cc3CCN2C1`: the growth inhibition is 100% (active) in assay [1] and 102% (active) in assay [3]. Also, the inhibition in assay [2] was -2%. The outcome in assay [4], in assay [5], in assay [6] and in assay [7] was inactive.
For the compound `CCCCc1cc(Cc2cnc(N)nc2N)cc(OC)c1OC`, the results for the growth inhibition in assay [1] and in assay [3] were -1% and 86% (active), respectively. The inhibition in assay [2] is 3%. The result in assay [4], in assay [5], in assay [6] and in assay [7] was inactive.
`COc1ccc2c(OC)cccc2c1CNCCCCCCNCc1c(OC)ccc2c(OC)cccc12`: the growth inhibition was 28% in assay [1] and 92% (active) in assay [3]. For the same compound, in assay [2], the inhibition was -5%. Moreover, the result in assay [4], in assay [5], in assay [6] and in assay [7] was inactive.
Take `Oc1c(CNC2CCCCC2)cc(Cl)c2ccccc12`: the growth inhibition in assay [1] was 101% (active); in assay [3], 98% (active). Moreover, in assay [2], the inhibition is 0%. In addition, the outcome in assay [4], in assay [5], in assay [6] and in assay [7] was inactive.
In the case of `Cc1ccc2ccncc2c1N`, the growth inhibition was 4% in assay [1] and 96% (active) in assay [3]. The inhibition in assay [2] is -6%. The outcome in assay [4], in assay [5], in assay [6] and in assay [7] was inactive.
For `CCCCCCOc1ccc2ccccc2c1CNCCCCCCNCc1c(OCCCCCC)ccc2ccccc12`, the growth inhibition in assay [1] was 55% (active); in assay [3], 85% (active). Besides, the inhibition in assay [2] was 6%. For the same compound, the result in assay [4], in assay [5], in assay [6] and in assay [7] was inactive.
On to `CCCCNCc1cc(Cl)c2ccccc2c1O`, for which the values for the growth inhibition in assay [1] and in assay [3] were 100% (active) and 102% (active), respectively. The inhibition in assay [2] is 0%. Also, the result in assay [4], in assay [5], in assay [6] and in assay [7] was inactive.
With `COc1cc(CCNC(=O)Cc2ccc3ccccc3c2)ccc1OCc1ccccc1`, the growth inhibition in assay [1] is 61% (active); in assay [3], 93% (active). The inhibition in assay [2] is 2%. For the same compound, the result in assay [4], in assay [5], in assay [6] and in assay [7] was inactive.
For the compound `CCN(CC)CCNc1cc(C)nc(/N=C(\N)Nc2ccc(Cl)cc2)n1`, the results for the growth inhibition in assay [1] and in assay [3] were 0% and 101% (active), respectively. Further, the inhibition in assay [2] was 3%. The result in assay [4], in assay [5], in assay [6] and in assay [7] was inactive.
